Source: PubChem BioAssay (National Center for Advancing Translational Sciences (NCATS))
RORgamma inh = ROR gamma (mouse) transcription inhibition; P51450; Drosophila S2 Gal4-RORgamma UAS-luciferase reporter, 20 h; Potency, µM (series often up to 53.6 µM), actives largely listed as inhibitors; 5.4% of 310,000 active; note: nearly all actives have a fitted effect of over 60% in size
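Schneider cells (Drosophila), stable Gal4 DBD–ROR gamma + UAS-luc; 1 hr cmpd preincubation; Cu2+ induction 700 uM final; 20 hr ambient; luminescence.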
VP16 counter = Gal4-VP16 reporter inhibition counter-screen; Drosophila S2 Gal4-VP16 UAS-luciferase, luminescence, 20 h; 3.5% of 310,000 active; AID 2546; Potency, µM (top dose mostly 53.6 µM), actives largely listed as inhibitors;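 note: Gal4-VP16 expression switched on by copper sulfate through the metallothionein promoter; nearly all actives have a fitted effect of over 50% in size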
PLK1 PBD inh = blocks phosphopeptide binding to human PLK1 polo-box domain; P53350; Plk1 PBD binding of FITC phosphopeptide, fluorescence polarization; Potency, µM, most hits filed as inhibitors; 2.8% of 360,000 active; note: series mostly up to about 57 µM; nearly all actives have a fitted effect of over 65% in size
Target sequence (P53350 whole entry, looked up, the tested form may be a part): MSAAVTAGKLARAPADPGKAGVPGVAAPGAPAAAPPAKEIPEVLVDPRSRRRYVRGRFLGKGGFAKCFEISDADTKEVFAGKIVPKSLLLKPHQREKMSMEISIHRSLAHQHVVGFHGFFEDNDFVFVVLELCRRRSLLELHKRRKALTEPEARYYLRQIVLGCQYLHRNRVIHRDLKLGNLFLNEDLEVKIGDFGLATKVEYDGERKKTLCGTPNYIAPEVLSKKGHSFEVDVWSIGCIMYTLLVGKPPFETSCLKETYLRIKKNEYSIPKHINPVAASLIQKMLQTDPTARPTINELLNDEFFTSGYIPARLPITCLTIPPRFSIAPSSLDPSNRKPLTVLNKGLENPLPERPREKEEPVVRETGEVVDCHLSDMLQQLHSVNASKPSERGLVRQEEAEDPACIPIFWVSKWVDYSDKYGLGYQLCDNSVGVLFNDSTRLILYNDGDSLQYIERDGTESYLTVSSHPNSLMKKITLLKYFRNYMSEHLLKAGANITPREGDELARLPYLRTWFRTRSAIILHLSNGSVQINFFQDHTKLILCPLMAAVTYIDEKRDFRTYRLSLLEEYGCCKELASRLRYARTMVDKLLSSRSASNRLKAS
Sfp inh = blocks B. subtilis Sfp PPTase activity; Q9F4F7; Biochemical Sfp PPTase activity, qHTS; Potency, µM, usual class: inhibitors; 3.5% of 310,000 active;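 note: the enzyme is Sfp with the accession as filed and its product quenches rhodamine fluorescence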
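After 15 min at room temperature with compound, 15 nM Sfp received 5 uM rhodamine-CoA plus 12.5 uM BHQ-2-ybbR (50 mM Hepes pH 7.6, 10 mM MgCl2). Rate came from the fluorescence difference over 30 min, ex 525/em 598 nm.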
ALDH1A1 inh = blocks purified human ALDH1A1 activity. AID 1030. P00352. Potency, µM (top dose mostly 75.3 µM), usual class: inhibitors. Purified ALDH1A1, NADH fluorescence, propionaldehyde substrate. 7.3% of 220,000 active; active = well fitted inhibition curve with a large enough effect, not every such curve was filed as active; inconclusive = small, poorly fitted or top-dose-only effect, or another doubt; inactive = no such curve, though single readings can be large or run the other way
Of the large screens only hits and unclear results are named; the others gave an inactive call. An excerpt weighted towards active compounds, which were near 12% of everything screened. Unless noted, calls come from the whole dose curve; as a rule, active = well fitted curve in the direction sought with a large enough effect; inconclusive = small, poorly fitted or top-dose-only effect, or another doubt; inactive = no such curve, though single readings can be large; an effect the other way counts as inactive or inconclusive.

O=C(O)c1cccc(-n2cccc2/C=C2/NC(=O)N(c3cccc(Cl)c3)C2=O)c1	PLK1 PBD inh inconclusive, Sfp inh 45µM (no result: ALDH1A1 inh)
COc1ccccc1-c1nnc(NC(=O)Cc2ccccc2)o1	RORgamma inh 2µM, VP16 counter 3.2µM (no result: ALDH1A1 inh)
COc1ccc(-c2ccc(NC(=O)c3ccc(Br)o3)cc2)nn1	none (no result: RORgamma inh, VP16 counter, Sfp inh, ALDH1A1 inh)
CNC(=S)N1CCC(NC(=O)C23CC4CC(CC(C4)C2)C3)CC1	PLK1 PBD inh 8.4µM
O=C(NCc1ccccc1)c1cc(C2COCCN2S(=O)(=O)c2ccccc2)on1 (stereo not drawn)	none (no result: RORgamma inh, VP16 counter, Sfp inh, ALDH1A1 inh)
O=C(CN1CCN(Cc2ccccc2)CC1)N/N=C/c1ccc(Br)s1	RORgamma inh 5.62µM, VP16 counter 10µM
CCOC(=O)C1=C[C@@H](C(=O)OCC)[C@@H]2C3=C(C(=O)C2(C)C)[C@H](c2ccccc2)[C@@H]2C(=O)N(c4ccccc4)C(=O)[C@@H]2[C@@H]3C1	none (no result: PLK1 PBD inh, ALDH1A1 inh)
O=C(Nc1nc(-c2cccs2)cs1)c1ccc(S(=O)(=O)N2CCCCC2)cc1	ALDH1A1 inh inconclusive
COC(=O)[C@]12CCCCC=C1N(Cc1ccc(Cl)cc1Cl)C(=O)[C@H](CC(=O)NCCC(C)C)C2	none (no result: RORgamma inh, VP16 counter, Sfp inh, ALDH1A1 inh)
O=C(Cn1c(CO)nc2ccccc21)NCc1ccc2c(c1)OCO2	none
O=C1Nc2ccccc2/C1=N\c1sc2c(c1C(=O)Nc1ccccc1)CCCC2	PLK1 PBD inh inconclusive, ALDH1A1 inh 25µM
Cc1noc(C)c1-c1ccc2ncnc(NCc3cc(F)cc(F)c3)c2c1	none (no result: PLK1 PBD inh, ALDH1A1 inh)
O=C(C[n+]1ccc(C(=O)NCc2ccccc2)cc1)c1ccc(Cl)cc1	none (no result: ALDH1A1 inh)
OC[C@@H]1CN(Cc2ccc(-c3ccccc3)cc2)C[C@H](n2cnc3c(NCc4ccco4)ncnc32)O1	none (no result: RORgamma inh, VP16 counter, Sfp inh, ALDH1A1 inh)
O=C(CCCOc1ccc(Cl)cc1Cl)N1CCc2ccccc2C1	RORgamma inh inconclusive, VP16 counter inconclusive, Sfp inh 17.8µM
CCOC(=O)[C@@H](N)CS	Sfp inh 28µM (no result: PLK1 PBD inh, ALDH1A1 inh)
Oc1[nH]c2ccc(Br)cc2c1N=NC(=S)NCC1CCCO1 (stereo not drawn)	RORgamma inh 1.4µM, VP16 counter inconclusive, PLK1 PBD inh inconclusive (no result: ALDH1A1 inh)
C[C@H]1CN([C@@H](C)CO)C(=O)CCCn2nncc2CO[C@H]1CN(C)C(=O)Cc1ccccc1	none (no result: RORgamma inh, VP16 counter, Sfp inh, ALDH1A1 inh)
COc1cc(OC)c(OC)cc1/C=C1\CCC(C2CCCC2)C1=O (stereo not drawn)	ALDH1A1 inh 2µM
CN(C)CCNCCN	none (no result: RORgamma inh, VP16 counter, PLK1 PBD inh, Sfp inh)
O=C(c1ccco1)N1CCN(c2ccc(F)cc2)CC1	VP16 counter inconclusive, PLK1 PBD inh 30µM
COc1cc(/C=N/NC(N)=O)ccc1OCC(=O)Nc1cc(C)c(C)cc1Br	none
CC(=O)Oc1oc(-c2ccccc2)nc1C=Nc1ccc(N(C)C)cc1	ALDH1A1 inh 0.56µM
Oc1c(CN2CCCCC2)ccc2cccnc12	none (no result: RORgamma inh, VP16 counter, Sfp inh, ALDH1A1 inh)
CC(=O)N[C@H]1[C@H](O[C@@H]2c3ccc(c(Cl)c3)Oc3cc4cc(c3O[C@@H]3O[C@H](CO)[C@@H](O)[C@H](O)C3C)Oc3ccc(cc3Cl)C[C@H]3NC(=O)[C@@H](N)c5ccc(O)c(c5)Oc5cc(O)cc(c5)[C@H](NC3=O)C(=O)N[C@H]4C(=O)N[C@H]3C(=O)N[C@@H]2C(=O)N[C@@H](C(=O)O)c2cc(O)cc(O[C@H]4O[C@H](CO)[C@@H](O)C(O)[C@@H]4O)c2-c2cc3ccc2O)O[C@H](CO)[C@@H](O)[C@@H]1O (stereo partly drawn)	none (no result: PLK1 PBD inh, ALDH1A1 inh)
Cc1cc(C)cc(N2C(=O)CC(Sc3ncn[nH]3)C2=O)c1 (stereo not drawn)	RORgamma inh inconclusive, VP16 counter inconclusive, PLK1 PBD inh 24µM, Sfp inh 35µM, ALDH1A1 inh 2µM
CCC(C)C(=O)Nc1nc(-c2ccc3c(c2)NC(=O)CO3)cs1 (stereo not drawn)	PLK1 PBD inh inconclusive, ALDH1A1 inh 20µM
COc1cccc(C(O)c2nc(-c3cccc(F)c3)cs2)c1 (stereo not drawn)	none (no result: RORgamma inh, VP16 counter, Sfp inh, ALDH1A1 inh)
CC1=CC2(O)OCCN(CCO)C2=CC1=O (stereo not drawn)	RORgamma inh 16µM, VP16 counter 16µM, Sfp inh 56µM
O=C(NCC1COc2ccccc2O1)C1CCN(S(=O)(=O)c2ccc(Cl)cc2)CC1 (stereo not drawn)	none (no result: RORgamma inh, VP16 counter, Sfp inh, ALDH1A1 inh)
O=[N+]([O-])c1ccc(S(=O)(=O)NCCc2ccncc2)cc1	none
CCN1C(=O)c2cccc3cccc1c23	PLK1 PBD inh 21µM, Sfp inh 16µM, ALDH1A1 inh inconclusive
COc1ccc(-c2csc(NC(=O)CSc3nc(C)cs3)n2)cc1	none (no result: RORgamma inh, VP16 counter, Sfp inh, ALDH1A1 inh)
Cn1c(=O)c2c(ncn2CC(=O)N2CCN(c3ccc(F)cc3)CC2)n(C)c1=O	PLK1 PBD inh 27µM
